# Compound activity as filed in PubChem.
# Dicer processing = inhibitors of Dicer pre-microRNA processing, primary screen, biochemical, cat-ELCCA, chemiluminescence; cat-ELCCA pre-miR-21 Dicer processing; hits give high values; z-score at 25 µM; hit rate 6% among 47,000; in the data active means z-score above about 3, passing the limit was not always enough;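 further: plate controls were vehicle for no effect and no enzyme for full effect; higher signal means more uncleaved substrate so more Dicer inhibition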
# Target sequence (Q9UPY3 whole entry, looked up): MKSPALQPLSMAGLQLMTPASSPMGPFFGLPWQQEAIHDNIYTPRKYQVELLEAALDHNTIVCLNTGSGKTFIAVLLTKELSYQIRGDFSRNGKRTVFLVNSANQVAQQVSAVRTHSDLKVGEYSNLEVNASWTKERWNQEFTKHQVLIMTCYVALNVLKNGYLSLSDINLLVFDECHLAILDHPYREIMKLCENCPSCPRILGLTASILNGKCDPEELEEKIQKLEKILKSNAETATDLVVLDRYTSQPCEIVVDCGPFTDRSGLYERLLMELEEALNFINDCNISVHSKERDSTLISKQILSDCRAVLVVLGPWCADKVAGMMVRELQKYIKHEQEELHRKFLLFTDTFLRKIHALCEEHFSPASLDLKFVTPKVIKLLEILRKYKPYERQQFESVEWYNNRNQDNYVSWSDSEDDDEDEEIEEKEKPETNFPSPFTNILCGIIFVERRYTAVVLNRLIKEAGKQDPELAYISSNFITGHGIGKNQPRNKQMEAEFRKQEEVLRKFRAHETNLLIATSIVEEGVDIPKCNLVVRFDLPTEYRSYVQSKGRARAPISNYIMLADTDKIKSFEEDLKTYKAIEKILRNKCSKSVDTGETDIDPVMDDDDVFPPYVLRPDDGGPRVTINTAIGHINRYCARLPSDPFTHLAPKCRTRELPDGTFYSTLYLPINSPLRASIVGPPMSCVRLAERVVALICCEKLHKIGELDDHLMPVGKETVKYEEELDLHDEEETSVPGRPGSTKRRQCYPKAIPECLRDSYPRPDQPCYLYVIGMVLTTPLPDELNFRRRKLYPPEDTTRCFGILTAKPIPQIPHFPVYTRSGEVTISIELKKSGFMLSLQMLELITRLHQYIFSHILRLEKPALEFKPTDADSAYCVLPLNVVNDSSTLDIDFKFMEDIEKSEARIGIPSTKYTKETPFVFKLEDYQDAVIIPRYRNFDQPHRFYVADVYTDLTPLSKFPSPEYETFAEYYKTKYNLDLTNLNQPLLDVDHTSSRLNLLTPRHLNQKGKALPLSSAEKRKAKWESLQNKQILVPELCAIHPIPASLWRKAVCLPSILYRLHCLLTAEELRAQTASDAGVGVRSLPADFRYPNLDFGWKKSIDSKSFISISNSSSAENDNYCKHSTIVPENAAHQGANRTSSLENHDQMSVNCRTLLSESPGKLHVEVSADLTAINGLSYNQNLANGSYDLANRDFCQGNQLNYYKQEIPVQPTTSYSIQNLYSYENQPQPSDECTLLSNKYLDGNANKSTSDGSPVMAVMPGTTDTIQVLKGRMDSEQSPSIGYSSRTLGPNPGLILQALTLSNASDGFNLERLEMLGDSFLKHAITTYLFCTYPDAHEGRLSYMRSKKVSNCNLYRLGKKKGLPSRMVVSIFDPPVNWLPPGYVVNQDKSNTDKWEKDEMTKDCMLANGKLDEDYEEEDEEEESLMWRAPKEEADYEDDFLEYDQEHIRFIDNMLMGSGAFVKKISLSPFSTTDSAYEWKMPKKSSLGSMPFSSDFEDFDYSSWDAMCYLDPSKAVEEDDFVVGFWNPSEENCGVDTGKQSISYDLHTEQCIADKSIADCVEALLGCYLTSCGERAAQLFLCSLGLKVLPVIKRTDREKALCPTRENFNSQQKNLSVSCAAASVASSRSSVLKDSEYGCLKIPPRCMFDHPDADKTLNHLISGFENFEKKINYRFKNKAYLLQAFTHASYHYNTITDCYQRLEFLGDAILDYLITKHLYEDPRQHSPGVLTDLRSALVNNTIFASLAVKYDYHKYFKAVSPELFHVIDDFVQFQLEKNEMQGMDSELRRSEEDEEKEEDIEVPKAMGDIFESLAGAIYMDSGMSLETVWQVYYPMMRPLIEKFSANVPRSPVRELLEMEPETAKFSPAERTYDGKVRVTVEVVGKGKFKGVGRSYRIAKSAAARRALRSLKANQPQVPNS
# Numbers without * were called inactive. The full list was thinned out, with hits kept by preference.
SMILES,Dicer processing
COc1ccc(/C=C2/C(=O)Nc3ccccc32)cc1,-0.18
COc1ccc(C2Oc3ccccc3C3CC(c4cc(OC)ccc4O)=NN32)cc1 (configuration not stated),9.8*
COc1ccc(C2/C(=C(\O)c3ccc(Cl)cc3)C(=O)C(=O)N2c2nnc(C)s2)cc1OC (configuration not stated),4.1*
CCOc1ccc(C(Nc2cc(C)ccn2)c2ccc3cccnc3c2O)cc1OC (configuration not stated),5.2*
CCOC(=O)c1ccc(NC(=S)N/N=C/c2ccccc2Cl)cc1,9.9
COC(=O)c1ccc(N2CCc3cc4ccc(C)cc4nc32)cc1,3*
CCOC(=N)c1ccc([N+](=O)[O-])s1,-0.35
CCCN(C(=O)CC#N)C(=O)Nc1ccccc1C,0
O=C1/C(=C/c2cccs2)CS/C1=C/c1cccs1,-3
COc1ccc(C2CC(=O)C=C(NC3Cc4ccccc4C3)C2)cc1OC (configuration not stated),0.62
O=c1cc(-c2ccccc2)nc2c(-c3ccccc3)c(C(F)(F)F)[nH]n12,4*
Cc1ccc2ncnc(NC(CO)C(=O)O)c2c1 (configuration not stated),1.8
FC(F)(F)c1cccnc1SCc1ccc(Cl)cc1,-1.6
CCC(C)NC(=O)c1nn2c(c1Cl)NC(c1ccc(Cl)cc1)CC2C(F)(F)F (configuration not stated),4.9*
CCOC(=O)CN(C(=O)COc1nc(-c2ccccc2)cc(C)c1C#N)c1ccc(C)cc1,-3.2
COc1ccccc1C(=O)Oc1ccc2c(=O)c(Oc3ccccc3Br)coc2c1,2.2
O=[N+]([O-])c1ccc(Sc2nc(-c3ccccc3)c(-c3ccccc3)[nH]2)cc1,0.46
CCCCC(=O)Nc1nc2ccc(S(C)(=O)=O)cc2s1,1.5
O=C1CC(c2nc3ccccc3n2Cc2ccc(Cl)cc2)CN1c1ccccc1 (configuration not stated),5.9*
O=S(=O)(c1ccc(NC(=S)N/N=C/c2ccccc2)cc1)N1CCCCC1,2.3
COc1ccc(-c2nnc(SCC(=O)c3ccc4c(c3)OCCO4)o2)cc1OC,-1.9
CCCCSC1=C(C#N)C(=O)NC(c2ccccc2O)S1 (configuration not stated),0.9
Cc1nc2ccccn2c1-c1csc(Nc2ccccn2)n1,9.1
Oc1ccccc1-c1nc(/C=C/c2ccccc2)no1,1.2
CC(C)n1c(SCc2ccccc2F)nc2c1c(=O)n(C)c(=O)n2C,-0.32
SMILES,Dicer processing
CCOC(=O)C(NC(=O)CC)(Nc1cccc(C)c1)C(F)(F)F (configuration not stated),-0.52
O=C(O)CN1C(c2ccccc2O)Nc2ccc(Br)cc2C1c1ccccc1 (configuration not stated),3.1*
CC(=O)OC[C@H](OC(C)=O)[C@H](OC(C)=O)[C@@H](CNC(=O)c1ccc(C)c(C)c1)OC(C)=O,0.91
COc1ccc(NC2CC(=O)N(c3ccccc3F)C2=O)cc1 (configuration not stated),-0.54
Cc1ccc(C2/C(=C(\O)c3ccc(F)cc3)C(=O)C(=O)N2CCCN2CCOCC2)cc1 (configuration not stated),-1.2
Brc1ccc(C2=Nn3c(CSc4ccccc4)nnc3SC2)cc1,0.22
COc1cc(/C=N/c2nccs2)ccc1O,3.1*
Fc1ccc(CNC(=S)NC(Cc2ccccc2)c2ccccc2)cc1 (configuration not stated),1.2
CCc1cc2c(=O)c(-c3nc4ccccc4n3C)coc2c(CN(CC)CC)c1O,0.32
COc1ccc(NC(=O)c2scc(S(=O)(=O)C(C)C)c2N)cc1,-0.51
CC(=O)n1cc(/C=C2/N=C(c3ccccc3)OC2=O)c2ccccc21,3*
c1ccc(Cn2c3ccccc3n3nc(-c4ccco4)nc23)cc1,0.35
O=[N+]([O-])c1ccc2c(c1)NC1(CCCCC1)N2,1.8
CCOCCOC(=O)C1=C(C)NC2=C(C(=O)CC(c3ccccc3)C2)C1c1cccc2ccccc12 (configuration not stated),5.2*
CCOC(=O)/C(=C(/C)N)C1CC(=O)N(c2ccccc2)C1=O (configuration not stated),0.57
Cc1nc2c(ncn2-c2ccccc2)c(=O)n1NC(=O)CN(Cc1ccccc1)Cc1ccccc1,-0.78
COc1ccc(-c2cc(C(F)(F)F)n3nc(N)nc3n2)cc1,1.9
CCCCNC(=O)N(C)c1nncnc1C(=O)NC,-0.1
Cc1ccc(C2Nn3c(C)nnc3SC2C(=O)Nc2ccc(Br)cc2)cc1 (configuration not stated),1.1
Cc1cc(/C=C2\N=COC2=O)ccc1C(F)(F)F,4.1*
CCCC1=C(c2ccccc2)C(=O)NC1,-0.94
COc1cc(OC)cc(C(=O)Nc2nc3c(s2)Cc2cc(OC)ccc2-3)c1,-0.47
Fc1ccc2[nH]cc(-c3nnnn3-c3ccc(Br)cc3)c2c1,2.9
CC(=O)c1cc([N+](=O)[O-])c(Nc2ccccc2)s1,0.9
O=C(Nc1ccccc1)N1CCSCC1,1.6
SMILES,Dicer processing
Cc1cc(C)c(S(=O)(=O)Nc2ccc(Br)c3cccnc23)c(C)c1,2.7
Cc1ccc(Nc2ncnc3ccccc23)c(C)c1,-0.49
COc1cccc(-c2nc(-c3ccncc3)no2)c1OC,2.5
COc1ccc(-c2nc(C#N)c(NC3CC3)o2)cc1,-0.79
Cc1c(NC(=O)c2cc3ccccc3c(=O)s2)c(=O)n(-c2ccccc2)n1C,0.44
CCn1c(C)[n+](CC(O)COc2cccc(OC)c2)c2ccccc21 (configuration not stated),-0.08
CCOC(=O)c1c(NC(=O)Nc2ccc(Cl)c(Cl)c2)sc2c1CCC(C)C2 (configuration not stated),-0.21
c1ccc(-c2noc(CSc3nnc(-c4ccco4)n3-c3ccccc3)n2)cc1,0.44
CCCCn1c(CCC(=O)O)ccc1-c1ccc(C)cc1,-1.6
Cc1nc2c(cnn2-c2ccccc2)c(=O)n1/N=C/c1ccc(Cl)cc1,3.2*
O=C1c2cccc3cccc(c23)C(=O)C1c1ccccc1,-1.1
CSc1ccccc1NC(=O)c1cc2n(n1)C(C(F)(F)F)CC(c1ccco1)N2 (configuration not stated),-0.22
Cc1cc(C)nc(SCC(=O)c2ccc(O)c(O)c2)n1,3.1*
CCCCc1c(COC)[nH]c(=O)[nH]c1=O,-0.51
Cc1cc(N)n2ncc(-c3ccccc3)c2n1,0.44
Cc1ccc(NC(=S)NNS(=O)(=O)c2cc(C(F)(F)F)cc(C(F)(F)F)c2)cc1C,4.9
CC(C)(C)OC(=O)NC(CSCc1ccccc1)C(N)=O (configuration not stated),-0.41
CN(C)/C=N/c1nnc(Sc2ccc([N+](=O)[O-])cn2)s1,-0.79
CCOC(=O)C(=CNNC(=O)CCc1ccc(O)cc1)C(=O)OCC,-0.3
COC(=O)c1ccc(S(=O)(=O)N(CCO)CCO)n1C,0.61
CCOC(=O)N/N=C/c1ccc(OC)c(Br)c1,-1.3
Cc1c(C(=O)O)c2cc(NS(=O)(=O)c3cccs3)ccc2n1S(=O)(=O)c1cccs1,7.5*
CC1(C)Cc2nc(N3CCCC3)c(C#N)cc2CO1,-1.8
Cc1c(N2C(=O)c3cccc4cccc(c34)C2=O)c(=O)n(-c2ccccc2)n1C,4.4*
Oc1ccc(C2Oc3ccccc3C3CC(c4ccccc4O)=NN32)cc1 (configuration not stated),18*
COc1ccc(N2CCCCC2)c([N+](=O)[O-])c1,-1.2
O=C(Nc1ccccc1)OC1CN(C(c2ccccc2)c2ccccc2)C1,-0.21
CCc1ccc(C2C(C(=O)OCCOC)=C(C)NC3=C2C(=O)CC(c2ccccc2)C3)cc1 (configuration not stated),1.4
